Most compounds without a hit are left out; they make up all but 8.7% or so of the library.
HP1b binding inh: blocks HP1-beta chromodomain binding to methylated histone tails; AlphaScreen HP1-beta / biotin-H3K9me3 peptide binding; Potency, µM (doses to about 114 µM), hits mostly inhibitors; 390,000 compounds, 0.56% hits; AID 540317; also: nearly all actives have a fitted effect of over 70% in size
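Compound inhibition of the preformed complex between 50 nM HP1-beta and 50 nM biotinylated H3K9me3 peptide was read by AlphaScreen. Buffer was PBS pH 7.4 with 0.01% Tween-20. Incubations ran 30 min at room temperature, with 10 ug/mL donor/acceptor beads.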
ALOX12 inh: ALOX12 (human) lipoxygenase inhibition. P18054. purified 12hLO, xylenol orange hydroperoxide absorbance. Potency, µM (top dose mostly 108 µM), actives largely listed as inhibitors. 580,000 compounds, 1.1% hits. AID 1671190
Target sequence (P18054 whole entry, looked up): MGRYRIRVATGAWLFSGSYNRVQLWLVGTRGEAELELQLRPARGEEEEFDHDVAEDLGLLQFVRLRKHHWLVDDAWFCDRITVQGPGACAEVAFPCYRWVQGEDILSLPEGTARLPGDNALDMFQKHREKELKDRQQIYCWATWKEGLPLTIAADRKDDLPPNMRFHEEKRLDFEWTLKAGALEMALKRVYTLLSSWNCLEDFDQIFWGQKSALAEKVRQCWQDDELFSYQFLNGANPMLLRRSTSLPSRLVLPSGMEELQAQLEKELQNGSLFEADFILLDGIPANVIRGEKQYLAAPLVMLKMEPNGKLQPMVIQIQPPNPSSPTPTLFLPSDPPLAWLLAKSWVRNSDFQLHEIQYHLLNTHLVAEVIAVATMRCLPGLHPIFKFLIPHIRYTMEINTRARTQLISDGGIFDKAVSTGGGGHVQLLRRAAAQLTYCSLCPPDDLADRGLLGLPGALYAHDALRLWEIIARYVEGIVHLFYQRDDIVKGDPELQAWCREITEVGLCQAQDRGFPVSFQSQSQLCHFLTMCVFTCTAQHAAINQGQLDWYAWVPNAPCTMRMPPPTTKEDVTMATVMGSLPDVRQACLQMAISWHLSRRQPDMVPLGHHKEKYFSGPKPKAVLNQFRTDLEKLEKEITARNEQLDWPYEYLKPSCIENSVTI
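Purified human 12hLO at 150 nM in 25 mM Hepes, 0.01% Triton X-100, pH 7.0, preincubated 15 min at room temperature with compound. Reaction started with 40 uM arachidonic acid, 30 min at room temperature. Hydroperoxide measured by Fe-xylenol orange, 573/405 nm absorbance ratio.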
JMJD2A Tudor: inhibitors of human JMJD2A Tudor domain. AID 504339. AlphaScreen JMJD2A-Tudor / H3K4me3 peptide binding. O75164. Potency, µM (top dose mostly 114 µM), usual class: inhibitors. 390,000 compounds, 4.4% hits; also: nearly all actives have a fitted effect of over 50% in size
BAZ2B block: blocks human BAZ2B; Q9UIF8; Potency, µM (titrated, usually from 114 µM), hits mostly inhibitors; 360,000 compounds, 4.4% hits; AID 504333; AlphaScreen BAZ2B-H3K14Ac peptide displacement; also: nearly all actives have a fitted effect of over 60% in size
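Complex of BAZ2B and biotin-H3K14Ac (50 nM apiece) forms over 30 min at RT, then faces library compounds up to 110 uM for another 30 min; AlphaScreen beads added, 20 min dark incubation, luminescence read.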
G9a inh: inhibitors of human histone lysine methyltransferase G9a; Potency, µM (top dose mostly 102 µM), most hits filed as inhibitors; AID 504332; 350,000 compounds, 8.8% hits; G9a H3K9 monomethylation, AlphaScreen, 2 h; also: nearly all actives have a fitted effect of over 75% in size
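Using a bead-based AlphaScreen, monomethylated H3K9 product from 2 h room-temperature reactions (G9a 20 nM, peptide 500 nM, SAM 20 uM) was detected with 0.5 ug/mL rabbit anti-H3K9me1 antibody.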
Sfp PPTase inh: Sfp phosphopantetheinyl transferase inhibition | Biochemical Sfp PPTase activity, qHTS | Q9F4F7 | Potency, µM, usual class: inhibitors | 310,000 compounds, 3.5% hits | AID 1490;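 also: the enzyme is Sfp with the accession as filed and its product quenches rhodamine fluorescence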
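Fluorescence-quenching assay: 15 nM Sfp-PPTase preincubated 15 min at room temperature with compound, then 5 uM rhodamine-CoA and 12.5 uM BHQ-2-labelled YbbR peptide added. Fluorescence (ex 525/em 598 nm) read at start and after 30 min; difference gives rate.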
Of the large screens only hits and unclear results are named; the others gave an inactive call. Calls follow the shape of the dose curve; as a rule, active = well fitted curve in the direction sought with a large enough effect; inconclusive = small, poorly fitted or top-dose-only effect, or another doubt; inactive = no such curve, though single readings can be large; an effect the other way counts as inactive or inconclusive.

S=C(NCc1ccc(Cl)cc1)Nc1ccc(Br)cn1	ALOX12 inh 4.5µM (no result: HP1b binding inh, JMJD2A Tudor, BAZ2B block, G9a inh, Sfp PPTase inh)
CCCCCCCCCCC(=O)c1ccc(Cl)cc1	none (no result: HP1b binding inh, JMJD2A Tudor, BAZ2B block, G9a inh, Sfp PPTase inh)
COc1cccc(/C=C2\SC(=S)N(CCC(=O)NNC(=O)c3ccccc3OC)C2=O)c1	none
Cc1ccc(C)c(CSc2nnc(C)n3c2cc2sccc23)c1	none (no result: Sfp PPTase inh)
CCCN(CCC)C(=O)CCCC(=O)N(C)Cc1ccsc1	none (no result: HP1b binding inh, JMJD2A Tudor, BAZ2B block, G9a inh, Sfp PPTase inh)
O=C(/C=C/c1ccco1)N1CCN(S(=O)(=O)/C=C/c2ccccc2)CC1	ALOX12 inh inconclusive, BAZ2B block inconclusive, G9a inh 50µM, Sfp PPTase inh 18µM
Cc1noc(-c2nnn3c2COC(c2ccc(F)cc2)C3)n1 (stereo not drawn)	none (no result: HP1b binding inh, JMJD2A Tudor, BAZ2B block, G9a inh, Sfp PPTase inh)
C=CCn1c(C(C)NC(=O)c2cccs2)n[nH]c1=S (stereo not drawn)	JMJD2A Tudor 18µM, G9a inh 16µM
C=CCc1ccc(OCCCCNC(C)CC)c(OC)c1 (stereo not drawn)	JMJD2A Tudor 14µM, G9a inh 14µM
CCOC(=O)C(=NCCCN(C)C)NNc1cc(C(F)(F)F)ccc1Cl	HP1b binding inh inconclusive, ALOX12 inh inconclusive, JMJD2A Tudor 44.7µM, G9a inh 39.8µM
O=C(CNC(=O)c1cccc(-n2cnnn2)c1)Nc1ccc(F)c(F)c1	JMJD2A Tudor 89µM, G9a inh inconclusive (no result: Sfp PPTase inh)
COc1cc([N+](=O)[O-])cc(/C=N/NC(=O)c2cc(-c3ccccc3)nc3ccccc23)c1O	JMJD2A Tudor 79µM, BAZ2B block 50µM
CC[C@H](C)[C@H](NC(=O)[C@H](CO)NC(=O)[C@H](CC(C)C)NC(=O)[C@@H]1CCCN1C(=O)[C@@H]1CCCN1C(=O)[C@H](CC(=O)O)NC(=O)[C@@H](N)CC(=O)O)C(=O)N[C@@H](CC(=O)O)C(=O)N[C@@H](CC(C)C)C(=O)N[C@H](C(=O)N[C@@H](Cc1ccccc1)C(=O)N[C@@H](Cc1cnc[nH]1)C(=O)N[C@@H](CC(C)C)C(=O)N[C@@H](CC(C)C)C(=O)N[C@@H](CCCNC(=N)N)C(=O)N[C@H](C(=O)N[C@@H](CC(C)C)C(=O)N[C@@H](CC(C)C)C(=O)N[C@@H](CCC(=O)O)C(=O)N[C@@H](CC(C)C)C(=O)N[C@@H](C)C(=O)N[C@@H](CCCNC(=N)N)C(=O)N[C@H](C(=O)N[C@@H](CCC(N)=O)C(=O)N[C@@H](CO)C(=O)N[C@@H](CCC(N)=O)C(=O)N[C@@H](CCCNC(=N)N)C(=O)N[C@@H](CCC(=O)O)C(=O)N[C@@H](CCCNC(=N)N)C(=O)N[C@@H](C)C(=O)N[C@@H](CCC(=O)O)C(=O)N[C@@H](CCC(N)=O)C(=O)N[C@@H](CC(N)=O)C(=O)N[C@@H](CCCNC(=N)N)C(=O)N[C@H](C(=O)N[C@H](C(=O)N[C@@H](Cc1ccccc1)C(=O)N[C@@H](CC(=O)O)C(=O)N[C@@H](CO)C(=O)N[C@H](C(N)=O)C(C)C)[C@@H](C)CC)[C@@H](C)CC)[C@@H](C)O)[C@@H](C)O)[C@@H](C)O	none (no result: HP1b binding inh, ALOX12 inh, JMJD2A Tudor, BAZ2B block, G9a inh)
CCN1CC(c2ccccc2)CC2(CCN(c3cc(N)ncn3)CC2)C1 (stereo not drawn)	none (no result: HP1b binding inh, JMJD2A Tudor, BAZ2B block, G9a inh, Sfp PPTase inh)
CC1CCC[C@@]2(CCc3cc4c5c(c(=O)oc4cc3O2)CCC5)C1 (stereo partly drawn)	none (no result: HP1b binding inh, JMJD2A Tudor, BAZ2B block, G9a inh, Sfp PPTase inh)
Cc1cc(C(=O)OC(C)C(=O)Nc2cc(C)on2)c2ccccc2n1 (stereo not drawn)	none (no result: HP1b binding inh, JMJD2A Tudor, BAZ2B block, G9a inh, Sfp PPTase inh)
COc1ccc(-n2c(=O)c3c4c(sc3n(CC(=O)C(C)(C)C)c2=O)CCCC4)c(OC)c1	G9a inh inconclusive (no result: Sfp PPTase inh)
Cc1cccc(OCCOCCN2CCNCC2)c1C	none
O=C(O)/C(=C\C(=O)c1ccccc1)Nc1ccccc1	BAZ2B block 79.4µM, G9a inh 20µM (no result: HP1b binding inh, ALOX12 inh, JMJD2A Tudor)
Cc1cc(N/N=C/c2ccc(O)cc2)c2cccc(C)c2n1	HP1b binding inh inconclusive, JMJD2A Tudor inconclusive, BAZ2B block 40µM (no result: G9a inh)
COc1cc([N+](=O)[O-])cc(/C=N/NC(=O)Cn2nccc2C)c1O	BAZ2B block 45µM
Cc1ccccc1N1CC(O)(c2ccccc2)[N+]2=C1SCC2 (stereo not drawn)	ALOX12 inh inconclusive, G9a inh 31.6µM
CS(=O)(=O)c1ccccc1-c1nnc(NC(=O)c2ccco2)o1	JMJD2A Tudor 20µM, BAZ2B block 50.1µM, G9a inh 14.1µM (no result: Sfp PPTase inh)
CCOc1cc(-c2nnc(SCC(=O)Nc3ccc(F)c(F)c3)nc2-c2ccc(OC)c(OCC)c2)ccc1OC	ALOX12 inh inconclusive, BAZ2B block inconclusive, G9a inh 13µM (no result: Sfp PPTase inh)
CCOc1cc(/C=C(\C#N)C(=O)Nc2ccccn2)ccc1O	ALOX12 inh inconclusive, G9a inh 45µM
CCc1nnc(SCc2cc(C)ccc2C)c2cc3sc(C)cc3n12	G9a inh 10µM (no result: Sfp PPTase inh)
COC1CN(c2cccc(F)c2)C12CCN(C(=O)c1ccco1)CC2 (stereo not drawn)	none (no result: HP1b binding inh, JMJD2A Tudor, BAZ2B block, G9a inh, Sfp PPTase inh)
Cc1oc(-c2ccccc2)nc1CC(=O)Nc1ncccc1O	none (no result: HP1b binding inh, JMJD2A Tudor, BAZ2B block, G9a inh, Sfp PPTase inh)
O=C(CN1C(=O)NC2(CCCC2)C1=O)NCCc1ccc(Cl)cc1Cl	none (no result: Sfp PPTase inh)
CCN1C(=NCCc2c[nH]c3ccccc23)N[C@@H](c2ccccc2)[C@H](C(=O)OC)[C@H]1C	ALOX12 inh inconclusive, JMJD2A Tudor inconclusive, BAZ2B block inconclusive, G9a inh 79µM
Cc1ccccc1C(=O)N1CCN(c2cc(-c3ccccc3)[nH]n2)CC1	none (no result: HP1b binding inh, JMJD2A Tudor, BAZ2B block, G9a inh, Sfp PPTase inh)
c1ccc(CCNc2ccccc2)cc1	BAZ2B block 56µM, G9a inh inconclusive (no result: HP1b binding inh, ALOX12 inh, JMJD2A Tudor)
O=C(O)/C(=C\c1cccc(F)c1)c1ccc(S(=O)(=O)N2CCCCC2)s1	JMJD2A Tudor inconclusive, BAZ2B block inconclusive, G9a inh 56.2µM

Compound activity: PubChem BioAssay, National Center for Advancing Translational Sciences (NCATS)
